IL-1B inflam inh: inhibitors of inflammasome signaling (IL-1 beta secretion). THP-1 LPS/ATP IL-1B secretion, AlphaLISA, 16 h; stronger effect = lower value. activity change, % at 57.5 µM. actives 4.7% (n = 360,000). AID 743279; in the data active means activity change below about -50%; inconclusive means mostly about -30% to -49%
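Secreted IL-1B measured by AlphaLISA bead assay after 16 h compound exposure of THP-1 cells; compounds (final up to 57.5 uM) added 1 h before LPS (250 ng/mL) and ATP (1.25 mM) stimulation; lower signal means less secretion.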
TDP1 cell CPT: DT40-hTDP1 cell growth loss with CPT. chicken DT40 Tdp1-/-;hTDP1 cells + 20 nM CPT, ATP luminescence, 48 h. Potency, µM (highest dose often 46.2 µM), for the others: at the highest dose activity change, negative = growth inhibition, most hits filed as inhibitors. actives 12% (n = 420,000); further: potency means the concentration at half of the fitted maximal effect; nearly all actives have a fitted effect of over 55% in size
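Cell growth measured by CellTiter-Glo luminescence after a minimum 48 h, 37 C compound exposure with 20 nM CPT in Tdp1-knockout DT40 cells stably expressing hTDP1, seeded 400/well; qHTS titration format.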
HT1080-NT tox: kills 2HG-producing HT-1080-NT fibrosarcoma cells. AID 686970. Potency, µM (titrated, usually from 46.1 µM), without a hit: at the highest dose activity, negative = less viability, most hits filed as cytotoxic. HT-1080-NT fibrosarcoma viability, CellTiter-Glo ATP luminescence, 48 h. actives 1.6% (n = 360,000);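 further: NT is the 2HG producing partner of a matched IDH1 knockdown line; potency means the concentration at half of the fitted maximal effect; 0% = DMSO-treated cells and -100% = media-only wells without cells; nearly all actives have a fitted effect of over 55% in size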
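Viability of the 2HG-overproducing fibrosarcoma line after 48 hours of compound exposure at 37 degrees C was determined by luminescence with CellTiter-Glo, and concentration-effect curves were then fitted and categorized.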
HT1080 IDH1KD tx: toxicity to HT-1080 IDH1 knockdown cells (counter line). AID 686971. actives 2% (n = 360,000). HT-1080 IDH1 knockdown viability, ATP luminescence, 48 h. Potency, µM (top dose mostly 46.1 µM), without a hit: at the highest dose activity, negative = toxicity, actives largely listed as cytotoxic;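 further: potency means the concentration at half of the fitted maximal effect; 0% = DMSO wells and -100% = cell-free medium wells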
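% activity derives from luminescence (CellTiter-Glo), normalised to DMSO and no-cell wells. HT-1080-IDH1KD cells, 750/well, had 48 h compound exposure at 37 °C.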
DT40 TDP1 no CPT: qHTS for Inhibitors of human tyrosyl-DNA phosphodiesterase 1 (TDP1): qHTS in cells in absence of CPT | Potency, µM (highest dose often 46.2 µM), for the others: at the top dose activity change, negative = growth inhibition, most hits filed as inhibitors | DT40 Tdp1-/- hTDP1 cells, no CPT, ATP luminescence, 48 h | AID 686978, 2013 | actives 15% (n = 420,000); further: potency means the concentration at half of the fitted maximal effect; nearly all actives have a fitted effect of over 55% in size
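No-CPT arm: Tdp1-/-;hTDP1 DT40 cells (400/well) plus compounds, incubated ≥48 hr at 37 °C. Readout CellTiter-Glo luminescence.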
uPA generation: cell surface uPA generation inhibition; cell surface uPA generation assay, qHTS; Potency, µM (titrated, usually from 38.3 µM), inactives show at the top dose activity change, negative = inhibition, hits mostly inhibitors; actives 0.31% (n = 330,000); AID 540303; active means well fitted inhibition curve with a large enough effect; inconclusive means small, poorly fitted or top-dose-only effect; inactive means no such curve, though single readings can be large or run the other way; tested in mouse RAW 264.7 cells; further: potency means the concentration at half of the fitted maximal effect; nearly all actives have a fitted effect of over 55% in size
Numbers without * were called inactive; ? = inconclusive; / = no result shown; [ ] = dose if it differs, or a comment. Only some compounds are listed: those with a hit (about 19% of all), similar ones and a draw of the others. Unless noted, the call rests on the fitted dose curve; in most records, active means well fitted curve in the direction sought with a large enough effect; inconclusive means small, poorly fitted or top-dose-only effect, or another doubt; inactive means no such curve, though single readings can be large; an effect the other way counts as inactive or inconclusive. Unless noted, on the % scale 0 is the no-effect control and ±100 the full control effect.

SMILES	IL-1B inflam inh	TDP1 cell CPT	HT1080-NT tox	HT1080 IDH1KD tx	DT40 TDP1 no CPT	uPA generation
CC(C)C[C@H]1CN([C@@H](Cc2ccccc2)CN2CCC[C@H]2CN2C(=O)C(=O)NC[C@@H]2Cc2ccc(O)cc2)C(=O)C(=O)N1CC1CCCCC1	-94*	?	?	?	?	/
N=c1c2c(ncn1Cc1ccco1)Oc1cc(O)ccc1C2c1ccccc1 (configuration not stated)	-62*	18µM*	-16%	-13%	?	-18%
COc1ccc(-c2cc3nc(C)cc(C)n3n2)cc1	67	0%	0%	1%	-25%	-7%
COc1cccc(N(CC(=O)NC2CCCCC2)C(=O)c2snc(C(N)=O)c2N)c1	-61*	10%	2%	-3%	-26%	-1%
COc1cc(OC)cc(-c2c(-c3cccs3)c3cc(-c4ccc(N(C)C)nc4)ccc3n2C)c1	34	23µM*	9%	2%	21µM*	7%
COc1ccc(Cl)cc1NC(=O)c1c(NCc2ccc(C)o2)sc2c1CCCC2	/	?	/	/	21µM*	/
Cc1cc(C(=O)O)c2c(=O)n(C)c(=O)n(C)c2n1	/	1%	/	/	-15%	/
O=S(=O)(Nc1cc2nc3ccccc3nc2n1Cc1ccccc1)c1ccc(Cl)cc1	-91*	?	?	-6%	23µM*	-2%
CCOC(=O)N1CCC(NC(=O)c2ccc3c(c2)N(Cc2cc(C)ccc2C)C(=O)c2ccccc2S3=O)CC1 (configuration not stated)	/	6.5µM*	/	/	18µM*	/
O=C(Nc1cc(F)ccc1F)C1CCCN(c2ncnc3c2nc2n3CCCCC2)C1 (configuration not stated)	16	15µM*	-1%	2%	13µM*	4%
COC(=O)[C@H](C)NC(=O)Nc1ccc(Oc2ccccc2)cc1	10	?	0%	-25%	6.3µM*	4%
CCOC(=O)CC(=O)CSc1nc2c(c(-c3cccs3)c1C#N)CCC2	23	3%	-1%	9%	-4%	11%
CCC1CN(CC(=O)NC(C)c2c(C)nn(C)c2C)Cc2cc(OC)ccc2O1 (configuration not stated)	/	-4%[9.04 µM]	/	/	-2%	/
O=C(COc1ccccc1[N+](=O)[O-])N(Cc1cccc(Br)c1)C1CCS(=O)(=O)C1 (configuration not stated)	12	?	-8%	-21%	?	-8%
CCC(=O)Nc1c(-c2ccc(C)cc2)nc2ccc(C)cn12	8	-2%	2%	-3%	1%	-1%
CC(=O)c1c(C)[nH]c(C(=O)OCC(=O)Nc2ccccc2Cl)c1C	127	16µM*	-30%	-18%	15µM*	/
Clc1ccccc1CN1CCN(/N=C/c2ccncc2)CC1	-27	13µM*	0%	-1%	16µM*	-14%
O=S(=O)(Nc1cccc2cccnc12)c1ccc(S(=O)(=O)N2CCCC2)cc1	-71*	16µM*	2µM*	1.3µM*	13µM*	?
Cc1nn(-c2ccccc2)c2ncc(C(=O)c3cc(Cl)ccc3O)cc12	?	-15%	-20%	-19%	-24%	0%
c1ccc(-c2ccc(CN3C[C@@H]4C(c5ccccc5)C5(c6cccnc6)CC4(C5)[C@H]3c3ccccc3)cc2)cc1 (some centres not stated)	0	?	-4%	-16%	?	14%
CSc1nc2n(n1)C(c1cccs1)C1=C(CCCC1=O)N2 (configuration not stated)	15	5%	5%	3%	-4%	-3%
Cc1ccc(-c2n[nH]c(=O)c3ccccc23)cc1S(=O)(=O)Nc1ccccc1	-8	?	26µM*	21µM*	23µM*	-3%
CC1CCCCCCC1OC(=O)c1ccccc1C(=O)O (configuration not stated)	1	-2%	3%	6%	-22%	-1%
CCNC(=O)C1CCCN(C(=O)c2ccc3c(c2)CCO3)CC1 (configuration not stated)	7	28%	24%	8%	-26%	/
CCCCN(C(=O)C1CC(=O)N(c2ccc(CC)cc2)C1)c1c(N)n(CCC)c(=O)[nH]c1=O (configuration not stated)	-4	-24%	8%	0%	-5%	-10%
SMILES	IL-1B inflam inh	TDP1 cell CPT	HT1080-NT tox	HT1080 IDH1KD tx	DT40 TDP1 no CPT	uPA generation
O=[N+]([O-])/C=C\c1ccc(N2CCOCC2)cc1	-80*	15µM*	21µM*	15µM*	16µM*	8.9µM*
Cc1ccc(C)c(CN2C(=O)c3ccccc3S(=O)c3ccc(C(=O)N4CCCCC4)cc32)c1 (configuration not stated)	/	16µM*	/	/	16µM*	/
Cc1ccc2nc(C(C)(C)C)c(Cc3cccc(F)c3)n2c1	-5	15µM*	16µM*	23µM*	18µM*	/
O=C(CSc1nnc(SCc2ccccc2Cl)s1)N/N=C/c1c[nH]c2ccccc12	28	26µM*	-24%	-28%	?	-2%
CCOc1cccc(CN2CCCC(C(=O)Nc3ccc(-c4ccn[nH]4)cc3)C2)c1O (configuration not stated)	30	?	1%	2%	-1%	1%
CCC[C@@H]1C=C(C(=O)OCC)[C@H](c2ccccc2)N1S(=O)(=O)c1ccc(C)cc1	4	5.2µM*	-10%	-23%	5.2µM*	/
Cn1cc(C(=O)c2ccccc2)cc1-c1nc2ccccc2n1C	-20	?	-6%	-12%	18µM*	4%
COc1ccccc1NC(=O)c1ccc(NC(=O)C2CC2)cc1	-17	9%	22%	10%	1%	2%
C[C@H](NC(=O)c1ncn2c1C(=O)N(C)CC2)C(=O)OC(C)(C)C	-1	-12%	-9%	0%	-17%	/
CCCc1c(-c2cccc(Cl)c2)ncn1CCc1ccccc1OC	-21	?	?	?	16µM*	/
CC(Cc1ccc(Cl)cc1)N1CCC(n2nccc2NC(=O)C2CCCC2)CC1 (configuration not stated)	?	?	?	-23%	?	0%
CC(NC(=S)NCc1ccccc1)C12CC3CC(CC(C3)C1)C2 (configuration not stated)	0	30%	5%	8%	-8%	0%
COc1ccc(-c2c(C)[nH]n3c(=O)c(Cc4ccccc4)c(C)nc23)cc1OC	-15	?	-11%	?	18µM*	-8%
CCOC(=O)c1sc(NC(=O)c2cc(-c3ccccc3)nc3ccccc23)c(C#N)c1C	-62*	7.3µM*	2.9µM*	5.2µM*	5.8µM*	4%
CN(C)c1ccc(C=C2SC(=S)NC2=O)cc1	13	0%	0%	-1%	?	-10%

Source: PubChem BioAssay (National Center for Advancing Translational Sciences (NCATS))
